The full ranking holds about 33,000 sequences; the median of “E-score (-0.5 to 0.5)” is about -0.01, and the highest 2% start at about 0.26. The full list was thinned out, with the highest values kept by preference.

UniProt P13574, sequence (P13574 whole entry, the tested form may be a part): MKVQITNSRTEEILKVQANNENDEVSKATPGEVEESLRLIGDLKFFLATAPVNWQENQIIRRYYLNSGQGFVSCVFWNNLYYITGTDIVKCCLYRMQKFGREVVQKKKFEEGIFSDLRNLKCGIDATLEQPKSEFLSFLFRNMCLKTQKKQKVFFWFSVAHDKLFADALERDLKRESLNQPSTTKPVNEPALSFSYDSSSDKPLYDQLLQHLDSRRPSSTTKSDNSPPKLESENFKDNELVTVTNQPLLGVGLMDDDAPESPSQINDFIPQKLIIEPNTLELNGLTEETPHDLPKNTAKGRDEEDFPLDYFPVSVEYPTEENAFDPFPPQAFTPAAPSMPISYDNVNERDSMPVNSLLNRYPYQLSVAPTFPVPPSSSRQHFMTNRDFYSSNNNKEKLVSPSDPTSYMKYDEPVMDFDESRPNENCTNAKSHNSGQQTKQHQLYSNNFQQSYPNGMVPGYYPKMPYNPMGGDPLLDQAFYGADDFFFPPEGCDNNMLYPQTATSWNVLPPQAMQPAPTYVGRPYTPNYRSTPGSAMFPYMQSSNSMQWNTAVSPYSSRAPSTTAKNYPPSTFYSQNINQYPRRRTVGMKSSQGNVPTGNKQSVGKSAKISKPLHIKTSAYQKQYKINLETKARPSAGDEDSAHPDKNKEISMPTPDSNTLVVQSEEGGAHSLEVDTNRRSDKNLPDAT

The assay concerns the target Ste12 (UniProt P13574). Put plainly: PBM E-score (8-mer binding enrichment) (E-score (-0.5 to 0.5)); higher = stronger / more preferred TF binding. To be noted: protein concentration: 200 nM; construct: GST-DNA-binding domain. How it is done:
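Universal 'all 10-mer' protein binding microarrays (Agilent AMADID 015681) probed with GST-tagged S. cerevisiae TFs (full-length or DBD) made by in vitro transcription/translation (PURExpress), about 100-200 nM. Bound TF was detected with fluorescent anti-GST. Each ungapped 8-mer (which stands for itself and its reverse complement) is scored by the PBM enrichment score (E-score), a modified Wilcoxon-Mann-Whitney statistic from -0.5 to +0.5, computed with the Universal PBM Analysis Suite. Scale: above 0.35 generally sequence-specific binding.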
As for AAATTTAA, the “PBM E-score” value was 0.289. On to CAGCTCCC, for which the “PBM E-score” value was -0.254. Regarding GCGGTTTA, the “PBM E-score” value is 0.13. Regarding AATTAGTC, the “PBM E-score” value is 0.218.

As for AGAGTCTC, the “PBM E-score” value is -0.00303. For GAATGAAA, the “PBM E-score” value came out at 0.322.

Consider GATCTGAA, for which the “PBM E-score” value was 0.0323. For the sequence ATATTGCA, the “PBM E-score” value was 0.104. In the case of CGGACCAA it was -0.096; in that of ACTGAGCA, -0.119; in that of GCTTGATA, 0.083. On to ACAGAAGG, for which the “PBM E-score” value is -0.173.

As for CGCGCGCC, the “PBM E-score” value came out at 0.157. Then AACTCAAA, with 0.266; and GTTTTACA, with 0.296; and CCCCCACC, with -0.207. Then GGATGCGA, with -0.201; and ATTTGAAG, with 0.0968; and TAAAACGA, with 0.134. As to ATAAATAA, the “PBM E-score” value worked out at 0.266.

Regarding AAAAATAG, the “PBM E-score” value was found to be 0.24.

As to CGAACGAC, the “PBM E-score” value is -0.034.

Regarding ACGCCACG, the “PBM E-score” value turned out to be -0.182.

Consider GAATGATC, for which the “PBM E-score” value worked out at 0.00293. In the case of CCGTTACA it was 0.318.

Turning to AATTAGGA, the “PBM E-score” value is 0.145. Then TGTACAAA, with 0.0309; and AGGAGGGG, with 0.285. In the case of TATAAAAA it was 0.27; in that of CTCTGAAG, -0.104. In the case of ATCTTATA it was 0.0647; in that of GAATGAGC, -0.0246. For GATTTCAC, the “PBM E-score” value was 0.111.

Regarding GGGGCTAA, the “PBM E-score” value was -0.0575. In the case of CTTAAAAA it was 0.22; in that of CTAGGGCA, -0.159; in that of GAGACCTA, -0.0109. In the case of CAGTAAGG it was -0.0592; in that of GACTGAAA, 0.241. In the case of CATAAAAG it was 0.0283; in that of ATTAAAAC, 0.313. Regarding ACCTTATG, the “PBM E-score” value stood at 0.0329. In the case of CCTGTTTC, the “PBM E-score” value stood at 0.32.

TCAGGTCA: the “PBM E-score” value was determined as -0.015. Then ATTGTTTC, with 0.356; and AACGCACT, with -0.0209; and CAGCCATC, with -0.0408. Then CGTTACAC, with 0.122. Then GCTATGAC, with 0.0507.

Consider AAAACATT, for which the “PBM E-score” value stood at 0.28. In the case of CGGATGAG it was -0.11; in that of GCAATCAA, 0.0398. Then ATTGTTAC, with 0.297; and CAGGCAAA, with 0.0381. With GCGTCCAA, the “PBM E-score” value turned out to be -0.13. Then ATTTCTAC, with 0.253; and ATTGGGCG, with -0.00653. As for GGGATAAA, the “PBM E-score” value was 0.271.

In the case of AAAAAGCG, the “PBM E-score” value was found to be 0.317. In the case of GTTAAAAA it was 0.291; in that of ATATTAAG, 0.109. In the case of AATAGGGT it was 0.148; in that of CTTTGATA, 0.179. Regarding ACTGGGAA, the “PBM E-score” value was found to be 0.0846.

For the sequence AAAATAAA, the “PBM E-score” value stood at 0.286. AGGGTTTA: the “PBM E-score” value turned out to be 0.00108. In the case of AAAAACCC it was 0.0736; in that of TCCTCCCA, -0.0691; in that of GAAACGAA, 0.367.

Consider ACATGAAG, for which the “PBM E-score” value was found to be 0.091.

With GCGTGACA, the “PBM E-score” value was determined as 0.126.

Take GCTTTCAC: the “PBM E-score” value was 0.0706. Then GATCTGCC, with 0.0158; and GCCGCAGC, with 0.00254; and CCGTTTCA, with 0.46. AGCAGTAG: the “PBM E-score” value is -0.168. Regarding ACGTCTAC, the “PBM E-score” value is -0.118.

Turning to CCCGCCGG, the “PBM E-score” value worked out at 0.158. Then TGATCAAA, with 0.156; and AAGATGAA, with 0.18; and AGTAGGAG, with -0.119. Then ATGAAAAT, with 0.166. With ATGAGTTA, the “PBM E-score” value amounted to -0.0873. In the case of TGTAAAAA it was 0.334; in that of CAATGCGA, -0.00861. In the case of ACCAACAT it was 0.125; in that of CATTTTAA, 0.27.

With ACTAAAAA, the “PBM E-score” value is 0.203.
